The experiment has as its target PCSK9 (Homo sapiens, UniProt Q8NBP7;Q8NBP7 Q8NBP7:31-152,Q8NBP7:153-692). Nature of the experiment: SPR; vs PCSK9-A5; salmon sperm DNA. As to conditions: tags: ACROBiosystems PC9-H5223; label: 5' dual biotin-iSp18; ssDNA; as PCSK9-A5 except codon 13 CAC unmodified [codon 13 CAC (nt 55-57) unmodified; other codons as PCSK9-A5 (including phenol at codon 9 TTT nt 43-45, cyclopentyl at codon 14 CTT nt 58-60)].

Chain of PCSK9 (Q8NBP7 31-152, chain 1 of 2): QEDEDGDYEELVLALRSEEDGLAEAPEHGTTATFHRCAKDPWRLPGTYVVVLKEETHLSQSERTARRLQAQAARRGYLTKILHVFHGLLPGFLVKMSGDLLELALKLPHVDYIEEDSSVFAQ
Chain of PCSK9 (Q8NBP7 153-692, chain 2 of 2): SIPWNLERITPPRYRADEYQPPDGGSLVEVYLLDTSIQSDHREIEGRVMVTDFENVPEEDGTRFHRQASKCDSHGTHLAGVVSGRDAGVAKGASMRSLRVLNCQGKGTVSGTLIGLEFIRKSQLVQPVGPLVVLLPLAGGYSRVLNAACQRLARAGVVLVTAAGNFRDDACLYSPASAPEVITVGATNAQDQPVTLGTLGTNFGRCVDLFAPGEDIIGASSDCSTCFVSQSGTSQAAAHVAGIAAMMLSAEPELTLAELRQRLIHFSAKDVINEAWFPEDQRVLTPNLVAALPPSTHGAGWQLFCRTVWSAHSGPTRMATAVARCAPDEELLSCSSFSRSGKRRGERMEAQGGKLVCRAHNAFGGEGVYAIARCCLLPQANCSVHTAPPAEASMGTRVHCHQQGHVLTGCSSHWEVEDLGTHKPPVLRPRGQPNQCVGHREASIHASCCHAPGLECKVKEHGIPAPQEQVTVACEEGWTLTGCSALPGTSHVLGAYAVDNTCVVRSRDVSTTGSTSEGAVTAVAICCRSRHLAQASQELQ

Regarding “CGAATCAGATTGGACCAGCCACGTTACTGATTCTTCTACCGTTTTTGCCCCCGGCACCTTCTGGAGTCCAGATGTAGGTAG”, the binding signal was ~2 fold reduction in affinity.

(Values after US20200172896, “EVOLUTION OF BIOACTIVE SEQUENCE-DEFINED SYNTHETIC POLYMERS USING DNA-TEMPLATED POLYMERIZATION” (President and Fellows of Harvard College, published 2020).)
